Assay results published in PubChem BioAssay (NCI).
Compounds without any hit were thinned out: in the full panel of roughly 83,000, 20% have a hit.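 Assay: single dose, 48 h. Readout: percent growth (0 = no net growth; negative = cell death). Active: <10.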 A number with no mark means an inactive call.

Test system: MDA-MB-468 breast
Assay: NCI-60 one-dose screen, 48 h (100 = growth as untreated, 0 = no growth, -100 = all killed)
Settings: 10 µM unless noted

Compound | growth
O=c1c2ccccc2sc2c(NCCN3CCOCC3)nc3ccccc3c12 | 59.4%
C#C[C@]1(O)CC[C@H]2[C@@H]3CC=C4c5sc(Nc6cc(Cl)ccn6)nc5CC[C@]4(C)[C@H]3CC[C@@]21C | 28.6%
COc1ccncc1C#Cc1cncc(C(=O)Nc2ccc(CN3CCN(C)CC3)c(C(F)(F)F)c2)c1 | 73.1%
CCCCCCCCCCCCCCCCCCOc1ccccc1CCCOP(=O)(O)OCC[N+](C)(C)C | 77.3%
